# Sampled rows, rich in hits. Any-hit rate of the full collection: about 2.2%.
# LGR2 antag = Drosophila LGR2 receptor signaling inhibition. HEK293 LGR2, CRE-luciferase, bursicon-stimulated, 4 h. inhibition, % at 9.99 µM. 380,000 tested, 0.35% active. AID 720647;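 active = drop in luminescence signal, shown as inhibition above about 50% in the replicate tests, limit read from the data, passing the limit was not always enough; inconclusive = probably only some replicates passing the limit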;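 also: agonist challenge used bursicon conditioned medium at about half maximal strength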
# TWEAK Fn14 block = TWEAK-Fn14 signaling inhibition. inhibition, % at 10 µM. AID 1159606. 360,000 tested, 2% active. TWEAK-stimulated Fn14 reporter cells, luciferase luminescence, 8 h; in the data active = inhibition above about 50%
# TROY NFkB inh = inhibitors of TROY-dependent NF-kB signaling; Q293 LMP1-TROYcd NF-kB luciferase reporter, 4 h; inhibition, % at 10 µM; 360,000 tested, 0.98% active; AID 1347056;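 active = compounds whose plate-normalised and pattern-corrected inhibition of the luciferase reporter signal at the single screening dose is 50% or more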
# HSP90 inh = blocks HSP90-mediated luciferase refolding in reticulocyte lysate; 290,000 tested, 0.91% active; inhibition, % at 5.6 µM; Rabbit reticulocyte lysate, luciferase refolding luminescence, 3 h;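 active = inhibition above the screen-wide mean plus 3 SD, computed separately per campaign, cut at about 16% in these data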;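 also: 0% = DMSO wells and 100% = 60 µM geldanamycin wells; inhibitors lower the luminescence because luciferase stays unfolded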
# HSP90 inh confirm = HSP90 inhibition, confirmation assay. shares compounds with HSP90 inh. rabbit reticulocyte lysate, luciferase refolding luminescence, 3 h. inhibition, % at 5.9 µM. 2,300 tested, 64% active; in the data active = inhibition above about 18%;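 also: 0% = vehicle wells and 100% = reference inhibitor wells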
# FLuc counter = counter-screen for HSP90 inhibitors: inhibitors of firefly luciferase; shares compounds with HSP90 inh; inhibition, % at 5.9 µM; purified native firefly luciferase, luminescence; 2,300 tested, 48% active;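 active = inhibition above the mean inhibition of all tested sample wells plus 3 SD, cut at about 10% in these data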;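 also: 0% = DMSO with luciferase and 100% = wells lacking luciferase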
# Target sequence (P08659 whole entry, looked up): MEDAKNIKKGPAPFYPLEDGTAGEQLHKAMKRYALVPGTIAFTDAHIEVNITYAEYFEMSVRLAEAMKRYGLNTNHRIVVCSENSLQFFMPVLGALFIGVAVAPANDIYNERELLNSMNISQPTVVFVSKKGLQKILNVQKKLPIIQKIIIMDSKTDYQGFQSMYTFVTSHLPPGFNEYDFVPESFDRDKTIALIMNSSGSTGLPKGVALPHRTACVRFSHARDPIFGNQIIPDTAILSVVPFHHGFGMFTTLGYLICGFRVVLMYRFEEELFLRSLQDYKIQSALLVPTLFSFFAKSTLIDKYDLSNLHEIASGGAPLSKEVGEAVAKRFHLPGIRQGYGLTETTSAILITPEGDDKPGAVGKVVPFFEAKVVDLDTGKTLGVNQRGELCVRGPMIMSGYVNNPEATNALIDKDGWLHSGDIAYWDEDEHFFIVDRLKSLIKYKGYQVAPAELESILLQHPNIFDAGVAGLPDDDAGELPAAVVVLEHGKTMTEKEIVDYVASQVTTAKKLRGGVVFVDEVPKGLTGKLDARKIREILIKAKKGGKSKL
# * hit, by the source's call; u = inconclusive; x = no result given.
SMILES,LGR2 antag,TWEAK Fn14 block,TROY NFkB inh,HSP90 inh,HSP90 inh confirm,FLuc counter
CN1N=C2c3ccccc3CCCC2C1c1ccc(F)cc1 (stereo not given),-81,25,11,18*,-6,-26
O=C(O)c1ccc2nc(-c3ccccc3)sc2c1,63*,79*,-12,95*,95*,79*
CO[C@H]1CN(C)C(=O)c2cc(NC(C)=O)ccc2OC[C@H](C)N(C(=O)C2CCCCC2)C[C@@H]1C,12,x,x,x,x,x
O=C(O)CC1SC(N/N=C/c2ccc(Br)cc2)NC1=O (stereo not given),10,7,-11,17*,24*,-10
Cc1ccc(NC(=O)COC(=O)c2c(-c3ccccc3)noc2C)cc1,12,3,12,x,x,x
CCc1c(C)[nH]n(-c2nc(-c3ccccc3)cs2)c1=O,-18,5,-12,-4,x,x
C[C@@H]1CN([C@@H](C)CO)C(=O)c2cccc(NC(=O)C3CCCCC3)c2O[C@@H]1CN(C)Cc1ccc2c(c1)OCO2,-1,x,x,x,x,x
O=C(N/N=C/c1cccc(O)c1)c1ccc2c(c1)OCCO2,13,69*,15,48*,59*,39*
Cc1nnsc1S(=O)c1ccc(Br)cc1 (stereo not given),2,5,1,-1,x,x
CO[C@H](CN(C)C(=O)C1CC1)[C@H](C)CN(C(=O)Nc1ccc(C(F)(F)F)cc1)[C@@H](C)CO,14,x,x,x,x,x
CCOC(=O)/C(C#N)=C/c1c(Oc2cccc(C)c2)nc2ccccn2c1=O,0,-9,-22,29*,-5,-7
COc1cc(/C=N/NS(=O)(=O)c2ccc(C)cc2)ccc1OCc1ccc(C(=O)O)cc1,43,-13,-70,65*,-3,-11
O=C(CCN1C(=O)c2ccccc2S1(=O)=O)Nc1ccc2c(c1)OCCO2,-20,13,-39,-1,x,x
C/C(=N\Nc1ccc(C(=O)O)cc1)c1nc2ccccc2n1C,x,x,x,2,x,x
Cc1cc2cc(CNC(=S)NC3CCCCC3)ccc2n1C,5,13,7,20*,4,-2
CC(=O)Oc1ccccc1/C=C/c1nc2ccccc2c(=O)o1,65*,62*,1,32*,45*,-8
COc1ccccc1C(=O)Nc1nc2ccccc2[nH]1,103*,107*,89*,98*,97*,92*
O=C(O)c1cccc(NC(=S)NC(=O)c2ccc3ccccc3c2)c1,-38,20,-31,64*,71*,49*
Cc1ccccc1CN1[C@@H](CC(C)C)COc2cc(Br)ccc2S1(=O)=O,2,x,x,x,x,x
C[C@@H]1CN([C@H](C)CO)C(=O)Cc2cc(NC(=O)C3CCCCC3)ccc2O[C@H]1CN(C)C(=O)NC1CCCCC1,-3,x,x,x,x,x
CCOc1ccc(OCc2cccc(C(=O)N3CCCCCC3)c2)cc1,46,-16,-46,28*,56*,52*
Cc1ccc(C(=O)Nc2ccc3nccnc3c2)cc1,32,49,-18,26*,33*,7
O=C(Nc1ccc2[nH]ccc2c1)c1ccccc1,-16,-11,-43,44*,56*,30*
CCCN1C(=O)c2[nH]nc(-c3cc(Cl)c(C)cc3O)c2C1c1ccc(O)c(OC)c1 (stereo not given),5,-7,34,0,x,x
CC1=C(CC(=O)c2ccccc2)C(=O)c2ccccc2C1=O,x,54*,68*,17*,10,-11
SMILES,LGR2 antag,TWEAK Fn14 block,TROY NFkB inh,HSP90 inh,HSP90 inh confirm,FLuc counter
O=C(Nc1ccccc1)N1CCCC1,-1,-11,15,7,x,x
C[C@H](NC(=O)[C@H]1[C@H](CO)[C@H]2Cn3c(cccc3=O)[C@H]2N1CC1CCCCC1)c1ccccc1,13,x,x,x,x,x
COc1ccc(CCN(/C=C2\Sc3ccccc3C2=O)C(C)=O)cc1OC,x,0,56*,25*,1,-5
N#CCCN(Cc1cccnc1)C(=S)NCc1ccco1,-9,-1,-24,61*,4,1
CCOc1ccc(C(=O)NCCc2ccccc2)cc1,78*,77*,52*,23*,66*,55*
CC(C)[C@H](NC(=O)c1ccccc1Cl)C(=O)Nc1nc(-c2ccccn2)cs1,10,21,0,-1,x,x
Cc1c(C)c2ccc(OCc3ccc(C(=O)O)o3)c(C)c2oc1=O,x,49,-62,75*,87*,45*
COc1ccc(-n2c(C)cc(-c3csc(NC(=O)c4ccc(S(=O)(=O)N(C)C)cc4)n3)c2C)cc1,0,-11,12,20*,39*,-6
Cc1[nH]c2ccccc2c1C(c1ccccn1)N1CCC(C)CC1 (stereo not given),x,24,39,46*,1,-6
COc1cccc(NC(=O)N(C)C[C@H]2Oc3ncc(/C=C/c4ccccc4)cc3C(=O)N([C@@H](C)CO)C[C@H]2C)c1,-5,x,x,x,x,x
CN1c2ccc(C3=CCCCC3)cc2[C@H]2[C@H](CCN2C(=O)C2CCCCC2)[C@H]1CO,-3,x,x,x,x,x
COc1ccc(C2CC(c3ccc(Cl)cc3)=NN2C(C)=O)cc1 (stereo not given),-73,-29,-54,-4,x,x
Cc1noc(C)c1NC(=O)N(C)C[C@H]1Oc2ccc(NS(=O)(=O)c3cn(C)cn3)cc2CC(=O)N([C@@H](C)CO)C[C@H]1C,-6,x,x,x,x,x
Cc1ccc(-c2cc3c(nn2)-c2ccccc2C3=O)cc1,92*,96*,75*,28*,75*,89*
O=C(O)c1cccc(OCc2ccccc2Cl)c1,x,11,-27,28*,53*,27*
O=C(c1cc(-c2ccc(Br)cc2)on1)N1CCOCC1,-4,55*,-2,19*,38*,29*
COc1ccc(C(C)(O)c2nc(-c3cccc(C#N)c3)cs2)cc1 (stereo not given),9,15,16,x,x,x
CC(=O)NC1=NN(c2ccccc2)C(=O)C1,x,2,11,18*,-7,-11
COCCCN=Cc1c(C)[nH]n(-c2ccc(Br)c(C)c2)c1=O,16,65*,71*,18*,42*,38*
O=C(O)c1ccc(N/N=C/c2cn(Cc3ccccc3F)c3ccccc23)cc1,-57,33,31,36*,39*,32*
C[C@H]1CCCCO[C@H](CN(C)S(=O)(=O)c2cccs2)[C@@H](C)CN([C@@H](C)CO)C(=O)c2cc(NC(=O)c3ccccc3)ccc2O1,-6,x,x,x,x,x
C[C@H](CO)N1C[C@H](C)[C@@H](CN(C)C(=O)C2CC2)Oc2cc(-c3ccc(C(=O)N(C)C)cc3)ccc2S1(=O)=O,-3,x,x,x,x,x
O=C(OCC(F)(F)F)c1cccc(COc2ccc3ccccc3c2)c1,x,-2,-53,25*,93*,22*
Cc1ccc(C(=O)Nc2cccc(C(=O)N/N=C/c3ccccc3F)c2)cc1,-74,-10,-30,19*,-2,-15
O=C1c2ccccc2S(=O)(=O)N1Cc1nc2ccccc2s1,x,103*,79*,37*,21*,-5
O=C(CC(Nc1ccccc1Cl)C(=O)OCC(=O)c1cccs1)c1ccccc1 (stereo not given),x,70*,71*,32*,43*,38*

# Screening results deposited in PubChem by several laboratories.
